The record followed here is PubChem BioAssay AID1508600 (Functional Genomics Laboratory (NCATS/FGL), 2020).

Hit rate of the full screen: of about 53,000 sequences, about 3,700 (7%) were called active.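 Rule for the calls: active = gene knockdowns whose robust z-score for IL-1 alpha signal is at least 2 or at most -2, so actives lie on both sides; inactive = the rest.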 Shown is part of a subset that was picked to be rich in actives.

This assay is described as follows: Components of the Cytosolic LPS Sensing Pathway: Gene Identification via Genome-wide siRNA Screen.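 Note: robust z of the log signal after scaling to non-targeting control siRNA wells of the plate.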 The following applies: RAW264.7 macrophages, IL-1a HTRF, actives lie on both sides, screened at 100 nM (by protocol), cells primed 5 h with Pam3CSK4 first. Put shortly: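 Using IL-1a HTRF as read-out, the screen measured release from RAW264.7 cells after 48h siRNA knockdown (100 nM), 5 h Pam3CSK4 priming and 24 h cytosolic LipidA. Values were expressed relative to negative-control wells as robust z-scores.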
For the sequence GGUACCAUAUCUGUGAACATT against Nrxn3, the z-score was -1.25 (inactive).

Turning to GGAAAUCCAUUGUUUAAAGTT against Wt1, the z-score was 2.01 (active).

For GGUCAACAGAAUGAAAAAUTT against Runx1t1, the z-score is -0.211 (inactive).

For the sequence GCCUAGCAAUGACUGGGAUTT against Sdhaf2, the z-score was -0.635 (inactive).

As for GGUAAUUCAGUCUUAUACATT against Pcdhb21, the z-score is 3.2 (active).

For the sequence GCAUGCAUGCUAUUGUUUUTT against 4931431C16Rik, the z-score was 0.336 (inactive).

Take GGCCUCGUCAUUUUACAGGTT against Mcee: the z-score is 0.098 (inactive).

For the sequence GGAACGAACUCAUUAAAACTT against Abhd3, the z-score is -0.736 (inactive).

As for CCUGUAGGAGUGACUUCCUTT against Crbn, the z-score is 0.223 (inactive).

As for GGUAUCUACACCAAACUUATT against Klk1b5, the z-score was 0.685 (inactive).

UCACUUGUACCAAAAAUGATT against Adcy1: the z-score is -1.43 (inactive).

With GGGUUAUGGAUUUGAAGUGTT against Tmem131l, the z-score is 1.3 (inactive).

Consider GGAAGACCCUAAUCUAGUCTT against Cox5b, for which the z-score was 2.1 (active).

Consider GGAACAUUCUCUCCUUAUGTT against Ctps, for which the z-score is -0.168 (inactive).

GGAAGUUCCGUCGAUUUGATT against Cyp8b1: the z-score is -0.604 (inactive).

As to GCUGUUAUAACCUUGUUACTT against Rspry1, the z-score is 1.19 (inactive).

Turning to GCCAUUAAUCUCACAUGUATT against Crebrf, the z-score was 1.39 (inactive).

Regarding GGUAGGGACCUAUCCUUGGTT against Cramp1l, the z-score is -0.518 (inactive).

For the sequence CGGCACCAGUGUUCUAUUGTT against Ddi2, the z-score was 1.91 (inactive).

Consider GGUGUACAGAUCUGUCUGGTT against Dkk1, for which the z-score is 2.33 (active).

Regarding GCGUAGCUGUAGUGAACCATT against Erh, the z-score is 1.78 (inactive).

Regarding GGAUGCAGAGAAGAAUCUGTT against Psmd6, the z-score was -2.65 (active).

For GGCUACCAUAGGUUUUAAUTT against Serinc4, the z-score is 0.946 (inactive).

Turning to GGUACUUUUAUCUUAGCUATT against Paral1, the z-score was 0.0889 (inactive).

Turning to GGCUCUGAACAGCAUUGACTT against Mdfi, the z-score was -0.521 (inactive).

GGACUGUGGCACAGAGAAATT against Hgfac: the z-score was -0.116 (inactive).

On to GAUCUUUCGACACAUCACCTT against Cyp4a12a, for which the z-score was -2.02 (active).

Regarding GUCCUCCAUGAAGAAGCUCTT against Prm3, the z-score is -0.953 (inactive).

Regarding GGUGAAGACCAUCUUGACCTT against Clcnkb, the z-score is -1.74 (inactive).

For the sequence CCAAAAAGAUUUGGAUCUCTT against Nr2f6, the z-score was 0.142 (inactive).
